From PubChem BioAssay
M1 PAM = positive allosteric modulators of human M1 muscarinic receptor; P11229; CHO-K1 hM1, Fluo-8 calcium fluorescence, ACh EC20; 0% = ACh EC20, 100% = maximal ACh; activation, % at 3 µM; 360,000 compounds, 0.088% hits; AID 588819; in the data active = activation above about 19%, passing the limit was not always enough
Target sequence (P11229 whole entry, looked up): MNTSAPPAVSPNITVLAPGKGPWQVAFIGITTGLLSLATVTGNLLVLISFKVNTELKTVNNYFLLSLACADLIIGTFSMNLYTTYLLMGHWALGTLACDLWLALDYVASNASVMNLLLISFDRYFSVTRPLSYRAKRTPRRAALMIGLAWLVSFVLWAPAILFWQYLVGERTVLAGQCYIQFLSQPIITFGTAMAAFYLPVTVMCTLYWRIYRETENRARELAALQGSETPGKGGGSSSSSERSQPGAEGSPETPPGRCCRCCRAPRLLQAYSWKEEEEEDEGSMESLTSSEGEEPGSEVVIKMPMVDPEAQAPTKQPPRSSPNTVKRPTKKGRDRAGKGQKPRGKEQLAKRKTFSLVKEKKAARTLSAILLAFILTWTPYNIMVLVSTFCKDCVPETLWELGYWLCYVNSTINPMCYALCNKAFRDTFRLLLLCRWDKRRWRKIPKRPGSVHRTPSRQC
M1 ag = human M1 muscarinic receptor agonism; P11229; CHO-K1 hM1, Fluo-8 calcium fluorescence, agonist mode; 0% DMSO, 100% acetylcholine EC100; activation, % at 3 µM; 360,000 compounds, 0.33% hits; AID 588814;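 active = activation above the run's mean compound activation plus 3 SD, cut at about 16% in these data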;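 note: peak over basal fluorescence ratio within a 140 s kinetic read after compound addition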
CHO-K1 Ca antag = counter-screen for M1 antagonists: effect in parental CHO-K1 cells; ATP-induced calcium, Fluo-8 fluorescence; inhibition, % at 3 µM; 360,000 compounds, 0.6% hits; AID 602250;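 active = inhibition above a per-plate cutoff, the plate's mean sample inhibition plus 3 SD, cut at about 24% in these data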
M1 PAM parental = counter-screen for M1 PAMs: effect in parental CHO-K1 cells; ATP EC20, Fluo-8 calcium fluorescence; 0% at ATP EC20, 100% at ATP max; activation, % at 3 µM; AID 602247; 360,000 compounds, 0.02% hits;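 active = activation above the run cutoff, the mean activation of all test compounds plus 3 SD, cut at about 40% in these data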;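 note: peak over basal fluorescence ratio in a 140 s read after ATP addition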
CHO-K1 Ca ag = counter-screen for M1 agonists: effect in parental CHO-K1 cells | Fluo-8 calcium fluorescence; scaled to maximal ATP response, vehicle zero | activation, % at 3 µM | 360,000 compounds, 0.48% hits; in the data active = activation above about 15%;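 note: untransfected CHO-K1 host cells lacking M1 receptor as counterscreen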
M1 antag = human CHRM1 antagonism; 360,000 compounds, 1.3% hits; P11229; CHO-K1 hM1, Fluo-8 calcium fluorescence, ACh EC80 antagonist; inhibition, % at 3 µM; AID 588852;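 active = percent inhibition above its own plate's cutoff, namely the mean of that plate's compound wells plus 3 SD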;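 note: peak over basal fluorescence ratio during 140 s after agonist addition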
A number is an active result; – = inactive. Shown are actives, neighbours in structure and some others; about 2.3% of the full set was active somewhere.

SMILES	M1 PAM	M1 ag	CHO-K1 Ca antag	M1 PAM parental	CHO-K1 Ca ag	M1 antag
Cc1ccc(S(=O)(=O)N2CCN(C(=O)C3CCN(c4ncnc5sc(C)c(C)c45)CC3)CC2)c(C)c1	29	–	–	–	–	–
Cc1ccc(C(=O)Nc2nc(=O)[nH]s2)cc1	–	–	–	–	–	–
COc1ccc(S(=O)(=O)Nc2ccc(Cc3ccncc3)cc2)cc1OC	–	–	–	–	–	–
COC(=O)CSc1nnc2n(C3CCCCC3)c(=O)c3c4c(sc3n12)CCCC4	–	–	–	–	–	–
O=C(COc1cccnc1[N+](=O)[O-])Nc1ccc2c(c1)OC(F)(F)O2	–	–	–	–	–	50
CC(C(=O)NCc1ccccc1)N1CCN(c2ccc(F)cc2)CC1 (stereo not given)	–	–	–	–	–	–
CCCCc1nc(NCCN2CCOCC2)c(C#N)c2c1COC(C)(C)C2	–	–	25	–	–	–
CN1CCC2(CC1)N=C(c1ccc(F)cc1)C(=S)N2C(=O)c1ccc(C(C)(C)C)cc1	–	–	–	–	–	49
CCn1c(=O)c2c(nc(SCC(=O)Nc3ccccc3)n2C)n(C)c1=O	–	–	–	–	–	–
CN(C)c1ccc(/C=C/C(=O)c2cccnc2)cc1	–	60.4	–	–	64.6	–
CN1C2CCC1CC(NC(=O)CSc1ccc(Cl)cc1)C2 (stereo not given)	–	–	–	–	–	53.0
CCCCN(C(=O)c1cc2ccccc2o1)c1c(N)n(CCC)c(=O)[nH]c1=O	–	–	–	–	–	–
N/C(=N\OC(=O)CC1CCCCC1)c1ccc(Cl)cc1	–	–	–	–	–	–
COC(=O)C[C@H]1C[C@H]2c3cc(NS(=O)(=O)c4ccc(OC)cc4)ccc3O[C@H]2[C@H](CO)O1	–	–	–	–	–	–
Cc1sc2ncnc(N3CCN(S(=O)(=O)c4ccc(C(C)(C)C)cc4)CC3)c2c1C	–	–	–	–	–	–
Cc1cc(C)cc(OCC(O)CN2CCC(CN3C(=O)c4cccc5cccc(c45)C3=O)CC2)c1 (stereo not given)	–	–	–	–	–	47.9
CCN1CCN(CCc2nc3cc(NC(=O)COc4ccc(Cl)cc4)ccc3n2C)CC1	–	–	–	–	–	–
CCOc1ccc(C(=O)Cn2cnc3ccccc3c2=O)cc1	–	–	–	–	–	28
Cc1ccc(NC(=O)c2ccccc2NS(=O)(=O)c2ccc(Cl)s2)cc1S(=O)(=O)N1CCOCC1	–	–	–	–	16	–
O=c1c2cc(F)ccc2sn1-c1ccccc1Cl	–	–	–	–	–	–
Cc1cc(SCC(=O)OCC(=O)N(C)C2CCS(=O)(=O)C2)c(C)cc1Br (stereo not given)	–	–	–	–	16	–
O=C(O)CCC(=O)N1c2ccccc2NC2=C(C(=O)CC(c3ccc(F)cc3)C2)C1c1ccc([N+](=O)[O-])o1 (stereo not given)	–	–	25	–	–	–
CC(C)NC(=O)c1cc(C2CCCCN2S(=O)(=O)c2ccccc2)on1 (stereo not given)	–	–	–	–	–	–
CCCNC(=O)[C@@H]1CCCN1C(=O)[C@@H]1Cc2ccccc2CN1	–	–	–	–	–	–
O=S(=O)(c1ccc(Cl)cc1)N1CCN(C(=S)Nc2ccccc2F)CC1	–	–	–	–	17	–
SMILES	M1 PAM	M1 ag	CHO-K1 Ca antag	M1 PAM parental	CHO-K1 Ca ag	M1 antag
CC1=Nc2ccccc2/C1=C/c1sc(=N)n(-c2nccs2)c1O	–	–	25	–	–	34
C[C@@]12C(=O)Nc3ccc(Br)cc3C(=O)N1[C@H]1c3ccccc3OC[C@@H]1[C@@H]2c1ccccc1	–	–	–	–	–	26.6
COc1cccc(-n2c(SCC(=O)O)nnc2-c2cccnc2)c1	–	–	–	–	–	23
O=C(NCCCCCCCN1CCCCCCC1)C(C1CCCCC1)C1CCCCC1	–	–	–	–	–	57
Cc1cc(Cn2nc(-c3ccccc3)cc2C(=O)NCC2CC2)on1	–	–	–	–	–	–
Cc1ccccc1NC(=O)CSc1nn2c(=O)c(C)nnc2s1	–	–	–	–	–	–
O=C(Nc1c(F)cccc1F)c1cnc(N2CCN(c3ccccn3)CC2)c2ccccc12	–	–	29.6	–	–	–
COC(=O)Cc1ccc(OC2(C)CCN(Cc3ccccc3OC(F)F)C2)cc1 (stereo not given)	–	–	–	–	–	55
CC(=O)c1cccc(NC(=O)COc2ccccc2)c1	–	–	32	–	–	–
CN(C(=O)COC(=O)c1ccc2c(c1)OCCO2)C1CCCCC1	–	–	–	–	–	–
O=C(NN1C(=O)C2C(c3ccccc3)C=CC(c3ccccc3)C2C1=O)c1cccc(Br)c1 (stereo not given)	–	–	–	–	–	81.4
Cc1onc(-c2ccccc2)c1C(=O)NNC(=O)c1ccccc1O	–	–	–	–	–	–
COc1ccc2[nH]c3c(NCCCOC(C)C)ncnc3c2c1	–	–	–	–	–	–
O=C(Cc1ccccc1)Nc1ccc(NC(=O)c2ccco2)nc1	–	–	24.9	–	–	–
O=C(NCc1ccc2c(c1)OCO2)C1CCCN(S(=O)(=O)c2cccnc2)C1 (stereo not given)	–	–	48	–	–	–
Cc1ccc(NC(=O)COc2ccccc2C(N)=O)cc1S(=O)(=O)N1CCCCCC1	–	–	27.3	–	–	33.5
